The source of these data is ChEMBL document CHEMBL3988442, “University of Dundee, Small-Polar-MMV Screening Library” (2021).

The whole screen tested about 69,000 compounds, of which about 1,000 (1.4%) showed an effect of 50% or more. For the sample, strong results were picked, then their nearest neighbours and some compounds at random.

The subject of the assay is Leishmania donovani. Kind of assay: Leishmania intramacrophage assay. The assay is classed as functional, organism-based. More on the design: scale not given: in the data most compounds retested in dose-response had high values.

Take `Cc1nn(C)c(C)c1CN(C)C(=O)c1cccc(CCC(C)(C)O)c1`: for the setting “30.3 µM, […]”, the “Percent Effect” value stood at 45.36%. Same read-out and setting: the figure for `O=C(O)C(F)(F)F.O=C(c1ccc[nH]1)N1CCCn2c(CNC3CCC3)nnc2C1` is 19.78%. On the same count and under the same terms, then `Cc1ccccc1-c1cncc(C2CCN(C3CCOCC3)CC2)n1`, with -12.97%. `C1CCC(c2nc3c(c(N4CC(N5CCOCC5)C4)n2)CCNCC3)C1`: where the note is “30.3 µM, […]”, the “Percent Effect” value is on record as 33.91%.

Take `NCC1CCN(c2nc(C3CCCC3)nc3c2CCNCC3)C1` (stereo not drawn): for the setting “30.3 µM, […]”, the “Percent Effect” value is listed as -3.279%. On the same count and under the same terms, the figure for `C1CCC(c2nc3c(c(N4CCN5CCCC5C4)n2)CCNCC3)C1` (stereo not drawn) is 52.04%; for `CCc1cn[nH]c1C1CCN(c2cc(C)c3cccc(OC)c3n2)CC1` it is 13.27%. The same measure, in the same setting: then `Cn1cnc(-c2nc(C(=O)NCCN3CCOCC3)c3ccccn23)c1`, with 40.37%.

Take `Cn1cnc(-c2nc(C(=O)NCCN3CCCC3)c3ccccn23)c1`: the “Percent Effect” value (30.3 µM, […]) turned out to be 50.91%.

Regarding `COCCNC(=O)c1nc(-c2cn(C)cn2)n2ccccc12`, the “Percent Effect” value (30.3 µM, […]) is 36.99%.

Consider `COCCN1CCN(Cc2nccs2)[C@H]2CS(=O)(=O)C[C@H]21`, for which the “Percent Effect” value (30.3 µM, […]) was -6.4%. Consider `O=C(NCCC(=O)N1CCCC1)c1nn(-c2ccccc2F)cc1O`, for which the “Percent Effect” value (30 µM, 30.03 µM) is -0.1897%.

As to `Cc1ncsc1CCC(=O)N1CCn2cccc2C1c1cccnc1` (stereo not drawn), the “Percent Effect” value (30.3 µM, […]) stood at 18.51%. Still for that read-out and setting: then `CN(Cc1cnc(C(C)(C)C)nc1)Cc1nc2ccc(F)cc2[nH]1`, with 52.7%; and `Cc1ccc(CN(C)Cc2nc3ccc(F)cc3[nH]2)cn1`, with 12.06%; and `CNS(=O)(=O)c1ccc(CN(C)Cc2nc3ccc(F)cc3[nH]2)cc1`, with -17.23%.

Take `Cc1c(C(=O)NCC2CCS(=O)(=O)C2)cnn1-c1ccccc1` (stereo not drawn): under “30.3 µM, […]”, the “Percent Effect” value is -5.688%.

In the case of `CN(C)C(=O)c1cccnc1-c1ccc2c(c1)OCO2`, the “Percent Effect” value (30.3 µM, […]) was 11.7%.

Regarding `Cc1ccc2c(c1)cc(CN1CC[C@](C)(O)[C@H](C)C1)n2C`, under “30.3 µM, […]”, the “Percent Effect” value turned out to be 50.4%. Still for that read-out and setting: then `C[C@@H]1CN(Cc2cc3ccccc3n2C)CC[C@]1(C)O`, with 19.22%; and `C[C@@H]1CN(Cc2cc3ccccc3n2C)CC[C@@]1(O)C1CC1`, with 34.38%. Still for that read-out and setting: the figure for `CC(C(=O)N1CCN(CCOc2ccccc2)CC1)n1cncn1` (stereo not drawn) is 10.7%; for `CCOCC1CN(S(=O)(=O)C2CC2)Cc2cnn(C)c21` (stereo not drawn) it is -42.59%. Same read-out and setting: the figure for `CN(CC(=O)N1CCCC1)C(=O)c1ccccc1Nc1ccccc1` is -2.979%. `CCc1cnc(N)nc1N[C@@H](C)c1ncccc1C`: the “Percent Effect” value (30.3 µM, […]) amounted to 22.19%.

With `CCc1cnc(N)nc1NC(C)c1ccc(C)c(C)c1` (stereo not drawn), the “Percent Effect” value (30.3 µM, […]) is recorded as 88.85%. With `CCc1cnc(N)nc1NC(C)c1cnn(C)c1` (stereo not drawn), the “Percent Effect” value (30.3 µM, […]) is given as 1.659%. Turning to `CC(C)OC[C@H]1CCC[C@]12CN(S(=O)(=O)c1cn(C)cn1)CCO2`, the “Percent Effect” value (30.3 µM, […]) came out at 9.701%.
